# Measurements: paper PMC7862700, “An all-to-all approach to the identification of sequence-specific readers for epigenetic DNA modifications on cytosine”
# How the values were obtained:
# Assay in all cases: DAPPL (digital affinity profiling via proximity ligation, sequencing); 10 mM Tris-HCl pH 7.5, 50 mM NaCl, 1 mM DTT, 4% glycerol, room temperature, 30 min; GST-TFs on glutathione beads, 16-mer random dsDNA library, 0.1% formaldehyde crosslink after washing; high values mean tight binding
# [1] = biological target: T1, FLI1 (Homo sapiens, UniProt Q01543 1-452); settings: protein: recombinant; tags: N-terminal GST; dsDNA, one strand shown
# T1 sequence: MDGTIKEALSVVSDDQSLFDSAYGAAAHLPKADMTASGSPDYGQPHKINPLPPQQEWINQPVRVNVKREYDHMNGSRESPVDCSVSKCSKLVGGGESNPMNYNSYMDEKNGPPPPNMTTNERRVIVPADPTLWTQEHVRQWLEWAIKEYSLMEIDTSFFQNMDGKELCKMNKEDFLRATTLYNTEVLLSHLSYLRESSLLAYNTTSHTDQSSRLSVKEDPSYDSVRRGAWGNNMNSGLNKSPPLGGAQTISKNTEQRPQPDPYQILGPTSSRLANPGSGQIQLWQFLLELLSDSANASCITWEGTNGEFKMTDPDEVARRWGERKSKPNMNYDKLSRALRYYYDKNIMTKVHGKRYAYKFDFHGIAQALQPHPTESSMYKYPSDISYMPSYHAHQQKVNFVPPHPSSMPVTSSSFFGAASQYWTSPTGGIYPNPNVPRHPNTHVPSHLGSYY
# Outline: (§1)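 Human transcription factors were made in yeast as GST fusions, captured on glutathione beads and barcoded with DNA. With a tag-only sample included, the pool was incubated with 200 nmole of a random double-stranded 16-mer DNA library in Tris/NaCl/DTT/glycerol buffer at room temperature for 30 min, then crosslinked with 0.1% formaldehyde after washing, ligated by proximity, amplified and sequenced. For binding signal, each hexamer's read frequency for a factor is divided by its frequency for the tag-only sample.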
# [2] = biological target: T2, ELK1 (Homo sapiens, UniProt P19419 1-428); settings: protein: recombinant; tags: N-terminal GST; dsDNA, one strand shown
# T2 sequence: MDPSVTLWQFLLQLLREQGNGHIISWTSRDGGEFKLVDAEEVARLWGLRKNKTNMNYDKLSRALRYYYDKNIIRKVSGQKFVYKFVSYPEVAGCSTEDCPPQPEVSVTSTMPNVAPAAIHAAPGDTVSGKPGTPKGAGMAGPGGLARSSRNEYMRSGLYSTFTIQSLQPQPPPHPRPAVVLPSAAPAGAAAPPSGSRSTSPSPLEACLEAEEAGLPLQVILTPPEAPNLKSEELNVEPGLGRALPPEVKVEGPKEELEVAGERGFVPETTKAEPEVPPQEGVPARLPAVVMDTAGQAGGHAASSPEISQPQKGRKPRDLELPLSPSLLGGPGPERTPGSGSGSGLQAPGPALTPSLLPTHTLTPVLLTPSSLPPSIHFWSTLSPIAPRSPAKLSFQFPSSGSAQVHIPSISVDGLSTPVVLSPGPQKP
# Outline: as §1
# [3] = biological target: T3, GABPA (Homo sapiens, UniProt Q06546 1-454); settings: protein: recombinant; tags: N-terminal GST; dsDNA, one strand shown
# T3 sequence: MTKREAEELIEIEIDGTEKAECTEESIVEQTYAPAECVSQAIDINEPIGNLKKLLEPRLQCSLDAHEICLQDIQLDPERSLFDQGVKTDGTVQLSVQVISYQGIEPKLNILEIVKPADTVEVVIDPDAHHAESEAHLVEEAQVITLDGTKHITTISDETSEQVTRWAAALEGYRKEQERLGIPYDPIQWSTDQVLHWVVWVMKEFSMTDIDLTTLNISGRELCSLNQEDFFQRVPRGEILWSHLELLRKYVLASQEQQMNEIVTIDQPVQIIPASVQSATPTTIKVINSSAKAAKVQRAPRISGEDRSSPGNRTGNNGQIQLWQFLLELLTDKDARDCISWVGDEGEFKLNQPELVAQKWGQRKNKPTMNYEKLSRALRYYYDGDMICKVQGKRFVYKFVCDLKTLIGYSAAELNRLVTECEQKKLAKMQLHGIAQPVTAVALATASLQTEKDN
# Outline: as §1
# [4] = biological target: T4, ERG (Homo sapiens, UniProt P11308 1-479); settings: protein: recombinant; tags: N-terminal GST; dsDNA, one strand shown
# T4 sequence: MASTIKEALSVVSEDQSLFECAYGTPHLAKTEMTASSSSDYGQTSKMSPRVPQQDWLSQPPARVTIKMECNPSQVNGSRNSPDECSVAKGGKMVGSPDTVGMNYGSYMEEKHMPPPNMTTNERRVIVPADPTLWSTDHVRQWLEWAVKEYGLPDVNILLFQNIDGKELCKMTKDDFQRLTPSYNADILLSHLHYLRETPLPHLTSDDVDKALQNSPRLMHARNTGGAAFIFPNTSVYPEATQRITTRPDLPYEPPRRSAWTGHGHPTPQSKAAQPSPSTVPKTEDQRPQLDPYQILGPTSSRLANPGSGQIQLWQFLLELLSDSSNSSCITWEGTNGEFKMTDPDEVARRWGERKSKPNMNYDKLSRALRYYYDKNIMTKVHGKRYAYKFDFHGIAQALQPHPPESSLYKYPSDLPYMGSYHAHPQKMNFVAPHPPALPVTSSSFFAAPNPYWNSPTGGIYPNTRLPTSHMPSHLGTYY
# Outline: as §1
# [5] = biological target: ELF1 (Homo sapiens, UniProt P32519 1-619); settings: protein: recombinant; tags: N-terminal GST; dsDNA, one strand shown
# Outline: as §1
# [6] = biological target: T5, EHF (Homo sapiens, UniProt Q9NZC4 1-300); settings: protein: recombinant; tags: N-terminal GST; dsDNA, one strand shown
# T5 sequence: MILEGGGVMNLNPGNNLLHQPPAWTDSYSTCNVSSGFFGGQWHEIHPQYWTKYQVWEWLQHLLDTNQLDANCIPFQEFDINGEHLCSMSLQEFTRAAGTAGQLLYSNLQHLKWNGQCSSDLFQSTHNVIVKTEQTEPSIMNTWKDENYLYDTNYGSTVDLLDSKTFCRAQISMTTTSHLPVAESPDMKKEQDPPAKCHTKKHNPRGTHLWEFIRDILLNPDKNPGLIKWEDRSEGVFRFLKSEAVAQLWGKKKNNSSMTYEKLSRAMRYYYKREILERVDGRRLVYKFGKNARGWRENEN
# Outline: as §1
# [7] = biological target: SPI1 (Homo sapiens, UniProt P17947 1-270); settings: protein: recombinant; tags: N-terminal GST; dsDNA, one strand shown
# Outline: as §1
# [8] = biological target: SPIB (Homo sapiens, UniProt Q01892 1-262); settings: protein: recombinant; tags: N-terminal GST; dsDNA, one strand shown
# Outline: as §1
# [9] = biological target: T6, ELK3 (Homo sapiens, UniProt P41970 1-407); settings: protein: recombinant; tags: N-terminal GST; dsDNA, one strand shown
# T6 sequence: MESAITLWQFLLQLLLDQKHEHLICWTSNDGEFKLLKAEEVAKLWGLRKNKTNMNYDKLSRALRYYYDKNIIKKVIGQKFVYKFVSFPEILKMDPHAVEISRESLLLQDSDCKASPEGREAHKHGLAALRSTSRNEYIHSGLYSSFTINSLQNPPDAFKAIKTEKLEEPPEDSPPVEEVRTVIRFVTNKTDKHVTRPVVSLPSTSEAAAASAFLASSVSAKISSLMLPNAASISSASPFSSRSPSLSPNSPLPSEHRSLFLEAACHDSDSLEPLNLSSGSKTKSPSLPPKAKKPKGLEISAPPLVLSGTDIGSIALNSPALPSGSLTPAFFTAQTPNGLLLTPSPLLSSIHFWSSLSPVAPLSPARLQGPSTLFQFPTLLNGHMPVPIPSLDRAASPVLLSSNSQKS
# Outline: as §1
# [10] = biological target: T7, FEV (Homo sapiens, UniProt Q99581 1-238); settings: protein: recombinant; tags: N-terminal GST; dsDNA, one strand shown
# T7 sequence: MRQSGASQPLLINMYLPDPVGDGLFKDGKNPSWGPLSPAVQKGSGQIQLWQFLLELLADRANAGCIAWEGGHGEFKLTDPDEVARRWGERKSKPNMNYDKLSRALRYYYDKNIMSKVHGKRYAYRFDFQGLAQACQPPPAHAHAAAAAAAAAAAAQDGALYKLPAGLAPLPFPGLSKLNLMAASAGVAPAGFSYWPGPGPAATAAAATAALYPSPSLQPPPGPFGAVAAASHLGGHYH
# Outline: as §1
# [11] = biological target: ETV5 (Homo sapiens, UniProt P41161 1-510); settings: protein: recombinant; tags: N-terminal GST; dsDNA, one strand shown
# Outline: as §1
# [12] = biological target: HSF1 (Homo sapiens, UniProt Q00613 1-529); settings: protein: recombinant; tags: N-terminal GST; chain copies: 3; dsDNA, one strand shown
# Outline: as §1
# [13] = biological target: T8, SPIC (Homo sapiens, UniProt Q8N5J4 1-248); settings: protein: recombinant; tags: N-terminal GST; dsDNA, one strand shown
# T8 sequence: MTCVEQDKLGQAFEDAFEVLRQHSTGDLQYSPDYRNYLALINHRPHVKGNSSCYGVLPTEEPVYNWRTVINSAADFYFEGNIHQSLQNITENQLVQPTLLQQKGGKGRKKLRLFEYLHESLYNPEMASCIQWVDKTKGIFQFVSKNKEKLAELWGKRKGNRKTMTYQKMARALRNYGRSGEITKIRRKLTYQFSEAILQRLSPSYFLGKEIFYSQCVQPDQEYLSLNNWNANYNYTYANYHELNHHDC
# Outline: as §1
# [14] = biological target: ELF4 (Homo sapiens, UniProt Q99607 1-663); settings: protein: recombinant; tags: N-terminal GST; dsDNA, one strand shown
# Outline: as §1
# [15] = biological target: T9, ELK4 (Homo sapiens, UniProt P28324-2 1-405); settings: protein: recombinant; tags: N-terminal GST; dsDNA, one strand shown
# T9 sequence: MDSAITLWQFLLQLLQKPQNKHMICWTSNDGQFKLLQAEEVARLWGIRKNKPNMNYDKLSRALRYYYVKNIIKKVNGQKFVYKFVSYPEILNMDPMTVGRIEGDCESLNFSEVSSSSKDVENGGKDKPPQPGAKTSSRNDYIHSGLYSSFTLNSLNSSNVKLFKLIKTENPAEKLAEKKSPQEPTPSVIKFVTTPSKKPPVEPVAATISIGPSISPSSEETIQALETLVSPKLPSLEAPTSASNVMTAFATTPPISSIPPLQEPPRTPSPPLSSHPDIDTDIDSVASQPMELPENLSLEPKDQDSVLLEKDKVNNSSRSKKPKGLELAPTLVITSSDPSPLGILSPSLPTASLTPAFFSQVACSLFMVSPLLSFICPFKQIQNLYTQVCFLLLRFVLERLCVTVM
# Outline: as §1
# [16] = biological target: T10, ETV2 (Homo sapiens, UniProt O00321 1-342); settings: protein: recombinant; tags: N-terminal GST; dsDNA, one strand shown
# T10 sequence: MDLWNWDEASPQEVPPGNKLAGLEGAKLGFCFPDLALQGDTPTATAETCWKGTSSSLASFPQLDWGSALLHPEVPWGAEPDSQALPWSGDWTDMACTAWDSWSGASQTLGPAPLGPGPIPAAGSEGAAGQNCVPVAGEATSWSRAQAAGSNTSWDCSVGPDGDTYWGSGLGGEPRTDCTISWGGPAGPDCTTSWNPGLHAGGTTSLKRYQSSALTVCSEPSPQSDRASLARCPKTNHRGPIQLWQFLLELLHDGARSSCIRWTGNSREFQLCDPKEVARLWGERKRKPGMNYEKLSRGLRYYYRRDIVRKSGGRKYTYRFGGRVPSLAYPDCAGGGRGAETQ
# Outline: as §1
# [17] = biological target: T11, ELF3 (Homo sapiens, UniProt P78545 1-371); settings: protein: recombinant; tags: N-terminal GST; dsDNA, one strand shown
# T11 sequence: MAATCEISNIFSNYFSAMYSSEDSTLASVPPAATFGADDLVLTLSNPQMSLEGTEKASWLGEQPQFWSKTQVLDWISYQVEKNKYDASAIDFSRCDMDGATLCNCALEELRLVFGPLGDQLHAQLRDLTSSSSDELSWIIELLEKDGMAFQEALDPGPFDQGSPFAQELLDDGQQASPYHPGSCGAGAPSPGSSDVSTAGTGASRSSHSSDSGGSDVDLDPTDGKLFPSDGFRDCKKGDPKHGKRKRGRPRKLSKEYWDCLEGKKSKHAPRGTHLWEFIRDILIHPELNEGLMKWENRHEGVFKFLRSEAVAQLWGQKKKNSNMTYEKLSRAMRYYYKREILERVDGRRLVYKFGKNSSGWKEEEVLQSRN
# Outline: as §1
# [18] = biological target: CRX (Homo sapiens, UniProt O43186 1-299); settings: protein: recombinant; tags: N-terminal GST; dsDNA, one strand shown
# Outline: as §1
# [19] = biological target: ETV1 (Homo sapiens, UniProt P50549 1-477); settings: protein: recombinant; tags: N-terminal GST; dsDNA, one strand shown
# Outline: as §1
# Sequence of SPIB (Q01892 whole entry): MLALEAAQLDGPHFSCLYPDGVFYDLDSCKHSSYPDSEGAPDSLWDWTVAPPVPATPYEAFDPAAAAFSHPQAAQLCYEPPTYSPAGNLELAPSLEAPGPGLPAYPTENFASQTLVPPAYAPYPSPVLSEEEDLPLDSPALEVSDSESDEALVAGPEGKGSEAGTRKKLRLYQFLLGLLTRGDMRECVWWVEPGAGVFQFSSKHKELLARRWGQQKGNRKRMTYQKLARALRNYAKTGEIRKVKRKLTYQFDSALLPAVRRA
# Sequence of HSF1 (Q00613 whole entry): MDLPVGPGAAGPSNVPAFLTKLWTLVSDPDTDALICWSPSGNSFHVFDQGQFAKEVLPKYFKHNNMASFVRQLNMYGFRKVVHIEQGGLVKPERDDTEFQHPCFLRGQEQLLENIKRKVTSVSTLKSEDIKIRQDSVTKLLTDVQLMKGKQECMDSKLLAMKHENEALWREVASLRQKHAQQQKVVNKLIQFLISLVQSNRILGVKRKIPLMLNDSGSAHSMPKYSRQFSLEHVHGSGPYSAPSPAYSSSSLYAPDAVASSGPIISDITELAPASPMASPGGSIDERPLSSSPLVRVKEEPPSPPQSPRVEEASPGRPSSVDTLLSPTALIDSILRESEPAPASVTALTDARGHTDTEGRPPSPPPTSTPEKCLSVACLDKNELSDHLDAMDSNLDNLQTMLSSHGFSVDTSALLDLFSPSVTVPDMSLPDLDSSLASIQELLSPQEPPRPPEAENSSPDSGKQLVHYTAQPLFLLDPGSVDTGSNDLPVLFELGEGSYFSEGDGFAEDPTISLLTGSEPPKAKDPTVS
# Sequence of ELF1 (P32519 whole entry): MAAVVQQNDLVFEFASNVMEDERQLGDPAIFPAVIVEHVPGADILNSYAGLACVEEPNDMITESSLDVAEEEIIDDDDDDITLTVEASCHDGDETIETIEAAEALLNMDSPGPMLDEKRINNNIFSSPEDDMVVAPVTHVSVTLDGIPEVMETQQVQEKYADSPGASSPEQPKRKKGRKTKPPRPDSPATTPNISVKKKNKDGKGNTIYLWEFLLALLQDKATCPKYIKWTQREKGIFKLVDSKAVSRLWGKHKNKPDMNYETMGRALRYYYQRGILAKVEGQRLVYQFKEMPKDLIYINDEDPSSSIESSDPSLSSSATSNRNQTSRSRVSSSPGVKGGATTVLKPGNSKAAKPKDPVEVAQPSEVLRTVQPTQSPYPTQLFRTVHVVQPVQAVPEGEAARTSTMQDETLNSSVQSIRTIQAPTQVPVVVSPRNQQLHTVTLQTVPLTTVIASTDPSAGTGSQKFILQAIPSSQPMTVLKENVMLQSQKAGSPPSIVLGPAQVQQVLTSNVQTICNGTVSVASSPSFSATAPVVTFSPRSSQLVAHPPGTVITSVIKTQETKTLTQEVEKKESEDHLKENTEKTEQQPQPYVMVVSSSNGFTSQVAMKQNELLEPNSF
# Sequence of ETV1 (P50549 whole entry): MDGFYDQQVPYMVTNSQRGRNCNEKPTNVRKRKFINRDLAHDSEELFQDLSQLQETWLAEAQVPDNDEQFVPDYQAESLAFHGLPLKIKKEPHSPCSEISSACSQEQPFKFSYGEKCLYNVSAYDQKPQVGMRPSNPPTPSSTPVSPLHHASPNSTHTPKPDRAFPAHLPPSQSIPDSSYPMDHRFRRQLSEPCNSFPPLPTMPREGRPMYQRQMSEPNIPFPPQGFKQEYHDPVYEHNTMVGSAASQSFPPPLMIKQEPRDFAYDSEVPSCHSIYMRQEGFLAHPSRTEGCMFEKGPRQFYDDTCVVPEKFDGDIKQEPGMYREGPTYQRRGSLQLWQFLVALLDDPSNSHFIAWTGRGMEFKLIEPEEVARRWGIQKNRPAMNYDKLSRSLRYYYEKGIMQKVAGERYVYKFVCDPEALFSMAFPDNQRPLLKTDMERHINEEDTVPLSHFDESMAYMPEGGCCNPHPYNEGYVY
# Sequence of CRX (O43186 whole entry): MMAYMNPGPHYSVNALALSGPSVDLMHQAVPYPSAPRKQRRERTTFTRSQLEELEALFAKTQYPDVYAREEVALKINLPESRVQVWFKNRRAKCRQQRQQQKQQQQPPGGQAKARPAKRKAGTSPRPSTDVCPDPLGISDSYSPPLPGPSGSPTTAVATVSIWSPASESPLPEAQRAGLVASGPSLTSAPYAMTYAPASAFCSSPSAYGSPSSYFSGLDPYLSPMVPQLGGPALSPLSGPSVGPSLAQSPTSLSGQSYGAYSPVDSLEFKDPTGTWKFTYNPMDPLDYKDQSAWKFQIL
# Sequence of ELF4 (Q99607 whole entry): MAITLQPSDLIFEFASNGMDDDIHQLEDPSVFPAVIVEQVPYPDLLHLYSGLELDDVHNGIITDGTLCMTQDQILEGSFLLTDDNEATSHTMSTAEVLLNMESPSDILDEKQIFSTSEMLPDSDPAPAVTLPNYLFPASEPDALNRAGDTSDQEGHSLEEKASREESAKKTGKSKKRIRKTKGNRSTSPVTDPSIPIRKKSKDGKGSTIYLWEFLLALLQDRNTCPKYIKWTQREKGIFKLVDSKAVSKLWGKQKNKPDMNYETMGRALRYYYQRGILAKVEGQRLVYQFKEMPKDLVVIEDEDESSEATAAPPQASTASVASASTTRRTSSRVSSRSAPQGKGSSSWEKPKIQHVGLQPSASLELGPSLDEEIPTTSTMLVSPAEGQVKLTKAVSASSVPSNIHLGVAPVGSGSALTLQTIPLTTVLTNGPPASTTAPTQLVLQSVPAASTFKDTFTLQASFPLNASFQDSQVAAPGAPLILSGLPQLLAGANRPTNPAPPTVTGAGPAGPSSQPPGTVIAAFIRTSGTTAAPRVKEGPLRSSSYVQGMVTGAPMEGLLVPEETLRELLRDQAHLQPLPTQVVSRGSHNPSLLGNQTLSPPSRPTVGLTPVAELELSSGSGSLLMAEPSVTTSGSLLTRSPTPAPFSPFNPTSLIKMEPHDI
# Sequence of ETV5 (P41161 whole entry): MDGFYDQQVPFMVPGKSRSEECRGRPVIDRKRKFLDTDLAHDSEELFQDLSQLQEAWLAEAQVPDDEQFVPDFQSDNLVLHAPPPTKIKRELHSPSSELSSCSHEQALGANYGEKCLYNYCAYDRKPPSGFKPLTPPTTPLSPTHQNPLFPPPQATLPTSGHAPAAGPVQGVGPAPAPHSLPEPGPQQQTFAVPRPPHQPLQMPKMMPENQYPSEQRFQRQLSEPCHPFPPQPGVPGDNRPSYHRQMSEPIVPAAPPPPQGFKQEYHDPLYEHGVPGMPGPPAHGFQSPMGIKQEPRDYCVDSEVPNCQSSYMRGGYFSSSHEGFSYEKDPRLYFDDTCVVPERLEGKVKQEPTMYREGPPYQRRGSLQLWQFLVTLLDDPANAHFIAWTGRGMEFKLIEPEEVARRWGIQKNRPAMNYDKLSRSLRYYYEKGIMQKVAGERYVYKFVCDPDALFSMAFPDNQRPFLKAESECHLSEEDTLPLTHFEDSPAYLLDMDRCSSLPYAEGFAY
sequence,measurement,setting,value
TCCTTC,binding signal,[1],"2.2 fold enrichment (6-mer frequency, TF over GST control)"
same,binding signal,[2],"2 fold enrichment (6-mer frequency, TF over GST control)"
same,binding signal,[3],"2.01 fold enrichment (6-mer frequency, TF over GST control)"
same,binding signal,[4],"2.44 fold enrichment (6-mer frequency, TF over GST control)"
same,binding signal,[5],"2.05 fold enrichment (6-mer frequency, TF over GST control)"
same,binding signal,[6],"2 fold enrichment (6-mer frequency, TF over GST control)"
same,binding signal,[7],"2.15 fold enrichment (6-mer frequency, TF over GST control)"
same,binding signal,[8],"2.16 fold enrichment (6-mer frequency, TF over GST control)"
same,binding signal,[9],"2.3 fold enrichment (6-mer frequency, TF over GST control)"
same,binding signal,[10],"2.2 fold enrichment (6-mer frequency, TF over GST control)"
same,binding signal,[11],"2.1 fold enrichment (6-mer frequency, TF over GST control)"
same,binding signal,[12],"2.13 fold enrichment (6-mer frequency, TF over GST control)"
same,binding signal,[13],"2.26 fold enrichment (6-mer frequency, TF over GST control)"
same,binding signal,[14],"2.08 fold enrichment (6-mer frequency, TF over GST control)"
same,binding signal,[15],"2.04 fold enrichment (6-mer frequency, TF over GST control)"
same,binding signal,[16],"2.47 fold enrichment (6-mer frequency, TF over GST control)"
same,binding signal,[17],"1.85 fold enrichment (6-mer frequency, TF over GST control)"
same,binding signal,[18],"1.72 fold enrichment (6-mer frequency, TF over GST control)"
same,binding signal,[19],"2.05 fold enrichment (6-mer frequency, TF over GST control)"
